Test [1] can be described thus: UWB1.289 ovarian carcinoma cell growth inhibition, synergistic combos for chromothripsis tumors, BGB or cisplatin combos (AID 1671456; in the data active = inhibition above about 80%;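 also: cells exposed to compound for four days; 0% = vehicle DMSO and 100% = killing by high DMSO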). The note with it: UWB1.289 ovarian carcinoma cells, stronger effect = higher value.
Test [2] in a line: LFS_MB_2R medulloblastoma cell growth inhibition, synergistic combos for chromothripsis tumors, cisplatin combos (AID 1671457; in the data active = inhibition above about 80%;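 also: cells exposed to compound for four days before readout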). The note with it: LFS_MB_2R medulloblastoma cells, stronger effect = higher value.
Test [3] in a line: MDA-MB-436 breast carcinoma cell growth inhibition, synergistic combos for chromothripsis tumors, BGB or cisplatin combos (AID 1671458; call rule not given here;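 also: cells exposed for 96 hours; 0% = vehicle DMSO and 100% = killing by high DMSO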). The note with it: MDA-MB-436 breast carcinoma growth inhibition, drug combinations, stronger effect = higher value.
Test [4] in a line: UWB1.289_BRCA1 ovarian cancer growth, cell-based, BGB or cisplatin combinations (AID 1671459; in the data active = inhibition above about 80%). The note with it: UWB1.289 BRCA1 ovarian carcinoma, drug combinations, stronger effect = higher value.
Test [5] can be described thus: human astrocyte viability loss, single and combined drugs, cytotoxicity control for chromothriptic childhood tumor combination screen, cell-based, BGB or cisplatin IC20 combos (AID 1671460; in the data active = inhibition above about 80%;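 also: cells exposed to compounds for 96 hours before viability readout; 0% = vehicle and 100% = killing control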). The note with it: Human astrocytes, drug combinations, stronger effect = higher value.
Test [6] is described as follows: growth inhibition of BT084 medulloblastoma cells, cell-based, ICGC_MB145, cisplatin and BGB IC40 combos (AID 1671461; in the data active = inhibition above about 80%;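 also: cells exposed to drugs for 96 hours; 0% = vehicle DMSO and 100% = high DMSO full killing control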). The note with it: drug combinations, stronger effect = higher value.
Test [7] in a line: growth inhibition of RCMB18 medulloblastoma cells, cell-based, cisplatin and BGB IC40 combos (AID 1671462; in the data active = inhibition above about 80%;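 also: cells exposed to compound for four days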). The note with it: stronger effect = higher value.
The nature of test [8]: growth inhibition of CRL1545 osteosarcoma cells, cell-based, cisplatin and BGB IC20 combos (AID 1671464; in the data active = inhibition above about 80%;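 also: cells exposed to compound for 96 hours before readout; 0% = vehicle DMSO and 100% = high DMSO killing control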). To be noted: stronger effect = higher value.
The next test has as its system F380Y. The test is described as follows: modulators of BK channel variants, profiling panel, selectivity assay, cell-based, U2OS BacMam, thallium flux, beta subunits (AID 1259406).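 Also: initial slope of Thallos dye fluorescence rise after thallium is added; log ratio against the mean of 0.3% DMSO vehicle wells on the same plate.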 To be noted: at 30 µM.
The next test concerns F380Y/beta1. Described as above. The note with it: at 30 µM.
A further test deals with F380Y/beta2Delta. The test is described as above. The note with it: at 30 µM.
The next test relates to F380Y/beta4. The description is as above. To be noted: at 30 µM.
Test [9] deals with Calcium-activated potassium channel subunit alpha-1 (Homo sapiens) + Leucine-rich repeat-containing protein 26 (Homo sapiens) (UniProt Q12791+Q2I0M4). The test is described as above. The note with it: F380Y/Slo1WT/gamma1, at 30 µM.
Chain of Calcium-activated potassium channel subunit alpha-1 (Homo sapiens) + Leucine-rich repeat-containing protein 26 (Homo sapiens) (Q2I0M4 whole entry, looked up, one chain of several): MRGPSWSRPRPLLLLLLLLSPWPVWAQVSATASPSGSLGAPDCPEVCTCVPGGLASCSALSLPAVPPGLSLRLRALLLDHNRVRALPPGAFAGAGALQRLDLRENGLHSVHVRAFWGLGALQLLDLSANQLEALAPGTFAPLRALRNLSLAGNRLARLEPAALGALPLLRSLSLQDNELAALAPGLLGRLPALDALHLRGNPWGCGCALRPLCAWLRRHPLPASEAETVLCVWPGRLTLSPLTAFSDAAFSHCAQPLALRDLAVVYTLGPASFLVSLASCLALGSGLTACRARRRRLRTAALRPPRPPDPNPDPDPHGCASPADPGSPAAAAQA
Another test has as its system R275C. Described as above. The note with it: at 30 µM.
The test system of another test is R275C/beta1. Described as above. The note with it: at 30 µM.
The test system of another test is R275C/beta2Delta. Described as above. The note with it: at 30 µM.
A further test deals with R275C/beta4. Described as above. The note with it: at 30 µM.
In a further test the test system is R275C/Slo1WT/beta2. Described as above. The note with it: at 30 µM.
Where [10] appears, read: measured here: inhibition with BGB combination, at 0.05 µM.
Where [11] appears, read: measured here: inhibition with cisplatin combination, at 0.05 µM.
The mark [12] stands for this setting: measured here: combination with cisplatin, at 0.5 µM.
Where [13] appears, read: measured here: combination with cisplatin, at 5 µM.
[14] abbreviates: measured here: BGB combination, at 0.5 µM.
Where [15] appears, read: measured here: BGB combination, at 5 µM.
Where [16] appears, read: measured here: cisplatin combination, at 0.5 µM.
[17] abbreviates: measured here: cisplatin combination, at 5 µM.
Where [18] appears, read: BGB combination, concentration series, at 5 µM.
Where [19] appears, read: cisplatin combination, concentration series, at 5 µM.
The mark [20] stands for this setting: measured here: combo with BGB IC20, at 0.5 µM.
The mark [21] stands for this setting: measured here: combo with cisplatin IC20, at 0.5 µM.
Where [22] appears, read: cisplatin combination, at 0.5 µM.
[23] abbreviates: measured here: BGB IC40 combination 0.05 uM, at 0.05 µM.
The mark [24] stands for this setting: measured here: BGB IC40 combination, at 0.05 µM.
Setting [25] is: measured here: with BGB IC20 combination, at 0.5 µM.
The mark [26] stands for this setting: measured here: with cisplatin IC20 combination, at 0.5 µM.

The structures appear in SMILES notation. Where “and” joins values, the source holds several entries; their conditions need not be identical. Equal entries are not always repeated. Calls of active or inactive are those of the source.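 The calls were made as follows, unless noted: active = thallium flux through the channel raised or lowered by more than 3 SD from vehicle-only wells, actives on both sides; inactive = the rest.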

One may read the inhibition as the relative decrease from the control value, in per cent.

Turning to `Nc1nc2c(ncn2COC(CO)CO)c(=O)[nH]1`, the inhibition in test [1] (at 0.5 µM) is 8.41% (inactive); in test [1] (setting [10]), -10.6%; in test [1] (setting [11]) it was 1.36%; in test [2] (at 0.5 µM), 1.52% (inactive); in test [2] (setting [12]), 8.4%; in [2] (setting [13]), 102%. In addition, the inhibition was -1.05% (inactive) in test [3] (at 0.5 µM); 1.08% in test [3] (setting [14]); 38.9% in test [3] (setting [15]); -7.9% in [3] (setting [16]); 51.5% in test [3] (setting [17]); 35.4% in test [4] (setting [18]). In addition, the inhibition is 7.28% (inactive) in [4] (at 0.5 µM); 66% in test [4] (setting [19]); 19.3% (inactive) in test [5] (at 0.5 µM); 14.4% in test [5] (setting [20]); 21.1% in test [5] (setting [21]); 25.1% (inactive) in test [6] (at 0.5 µM). Moreover, the inhibition is 43% in [6] (setting [22]); 103% in test [6] (cisplatin combination, at 5 µM); 16.9% in test [6] (setting [23]); 107% in test [6] (single agent, at 5 µM); 15.7% (inactive) in [7] (at 0.5 µM); 102% in test [7] (cisplatin combo, at 5 µM). Besides, the inhibition in test [7] (setting [24]) is 12.8%; in test [7] (setting [12]) it was 27.1%; in [7] (single agent, at 5 µM), 88.8%; in test [8] (at 0.5 µM), 44.7% (inactive); in [8] (setting [25]), 29.8%; in test [8] (setting [26]), 52.1%. Also, the inhibition in test [8] (single agent, at 0.05 µM) came to 3.9%; in [8] (single agent, at 5 µM), 93.9%. Further, the log fold change Tl+ flux in the test on F380Y is -0.00258 (inactive); in the test with F380Y/beta1 it was 0.0388 (inactive); in the test with F380Y/beta2Delta, 0.0461 (inactive); in the test with F380Y/beta4 it was 0.0377 (inactive); in test [9], -0.00437 (inactive); in the test with R275C, 0.0708 (inactive). The log fold change Tl+ flux with R275C/beta1 is -0.0192 (inactive); in the test with R275C/beta2Delta, 0.0472 (inactive); with R275C/beta4 it was -0.0224 (inactive); with R275C/Slo1WT/beta2, -0.00303 (inactive).

Take `S=P(N1CC1)(N1CC1)N1CC1`: the inhibition was -18.2% (inactive) and 3.65% (inactive) in test [1] (at 0.5 µM); -11.2% and -17.2% in [1] (setting [10]); -30.7% and -4.4% in [1] (setting [11]); -6.41% (inactive) and -22.2% (inactive) in test [2] (at 0.5 µM); -11.5% and -15% in [2] (setting [12]); 6.16% and -16.8% in test [2] (setting [13]). Besides, the inhibition is 3.12% (inactive) and -15.6% (inactive) in [3] (at 0.5 µM); 5.95% and -18.7% in test [3] (setting [14]); 29.4% and 17.8% in test [3] (setting [15]); -1.16% and -30.9% in test [3] (setting [16]); 28.2% and 9.67% in test [3] (setting [17]); 4.52% and 17.6% in [4] (setting [18]). In addition, the inhibition was -8.8% (inactive) and -2.14% (inactive) in test [4] (at 0.5 µM); 2.09% and 16% in test [4] (setting [19]); -9.07% (inactive) and -1.79% (inactive) in test [5] (at 0.5 µM); 3.46% and -2.7% in test [5] (setting [20]); -14.4% and -11.6% in test [5] (setting [21]); 0.706% (inactive) and -3.22% (inactive) in test [6] (at 0.5 µM). Besides, the inhibition in test [6] (setting [22]) was -14.4% and 6.01%; in test [6] (cisplatin combination, at 5 µM), -20% and -51.6%; in test [6] (setting [23]), -8.78% and -15.6%; in test [6] (single agent, at 5 µM) it was -22.6% and -19.6%; in [7] (at 0.5 µM), -6.9% (inactive) and -9.28% (inactive); in test [7] (cisplatin combo, at 5 µM) it was -6.08% and -6.23%. Besides, the inhibition is -9.84% and -6.48% in [7] (setting [24]); -21.1% and 0.266% in test [7] (setting [12]); -45.9% and -29.6% in [7] (single agent, at 5 µM); -18.6% (inactive) and -31% (inactive) in test [8] (at 0.5 µM); 7.82% and -2.28% in test [8] (setting [25]); -31.7% and -45.4% in test [8] (setting [26]). Moreover, the inhibition in test [8] (single agent, at 0.05 µM) was -43.5% and 4.65%; in [8] (single agent, at 5 µM) it was -38.5% and 10.3%.

In the case of `CN(Cc1cnc2nc(N)nc(N)c2n1)c1ccc(C(=O)N[C@@H](CCC(=O)O)C(=O)O)cc1`, the log fold change Tl+ flux in the test with F380Y was -0.0413 (inactive); in the test on F380Y/beta2Delta it was -0.018 (inactive); in [9], 0.0152 (inactive); in the test on R275C it was 0.0652 (inactive); in the test with R275C/beta1, -0.0323 (inactive); in the test with R275C/beta2Delta, 0.0014 (inactive).

As to `Cc1ccc(NC(=O)c2ccc(CN3CCN(C)CC3)cc2)cc1Nc1nccc(-c2cccnc2)n1`, the log fold change Tl+ flux is 0.141 (active) in the test with F380Y; 0.0732 (inactive) in the test with F380Y/beta2Delta; -0.0387 (inactive) in [9]; -0.00147 (inactive) in the test on R275C; 0.00665 (inactive) with R275C/beta1; 0.0291 (inactive) with R275C/beta2Delta.

The values above are taken from PubChem BioAssay.
